Pf Dd2 growth: inhibitors of Plasmodium falciparum Dd2 growth; P. falciparum Dd2 growth, SYBR Green, 72 h; actives 4.3% (n = 120,000); AID 1347417; Potency, µM (series often up to 28.9 µM), inactives show at the top dose activity, negative = inhibition, usual class: inhibitors; active = well fitted inhibition curve with a large enough effect;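 note: plate controls were DMSO vehicle for no effect and reference drug for full effect; nearly all actives have a fitted effect of over 65% in size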
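Infected erythrocytes (Dd2, 0.3% parasitemia, 2.5% hematocrit final) are added to compound in RPMI-1640/Albumax II medium, grown 72 h at 37C in low oxygen, then lysed with saponin/Triton-X containing SYBR Green and read by fluorescence.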
Numbers without * were called inactive; ! = not active in a repeat; [ ] = remark or other dose. The sample as a whole holds a higher share of hits than the screen did. Potency is the fitted concentration of half-maximal effect.

For CC(C)(C)CC(=O)Nc1cnc(-c2cccc(Cl)c2)nc1 the results were Pf Dd2 growth inactive.
O=C(O)CCC(=O)N1CCCC2(Cc3ccccc3N(C(=O)c3ccc(Cl)cc3)C2)C1 (stereo unspecified) was read as Pf Dd2 growth inactive.
`CCNc1ncnc2sc3c(c12)CCN(C(=O)c1ccnn1C)C3` gave Pf Dd2 growth 11.2µM*.
For CC1=C[C@@H](CNC2CCOCC2)[C@H](C(C)C)C[C@H]1Cc1nc2ccccc2n1C the results were Pf Dd2 growth 5.01µM*.
`O=Cc1ccccc1-c1ccc(OC(F)(F)F)cc1` gave Pf Dd2 growth -5.0%[76.6 µM].
`Cc1ccc(-c2cc(N3CCCN(C(=O)c4ccco4)CC3)n[nH]2)cc1C` gave Pf Dd2 growth -3.3%.
Cc1ccc(C)c(Nc2nn3c(=O)c4ccc(C(=O)NC5CCCCC5)cc4nc3s2)c1 was read as Pf Dd2 growth -24.7%.
`COCc1nc(C2CCN(C(=O)C3CCOCC3)C2)no1` (stereo unspecified) gave Pf Dd2 growth -1.2%.
Screening COc1ccc(-c2ccc3nnc(CNC(=O)c4ccco4)n3n2)cc1 returned Pf Dd2 growth inactive.
`COc1cccc(-c2cc3c(=O)n(CCNC(=O)c4cc5ccccc5[nH]4)ccn3n2)c1` gave Pf Dd2 growth inactive.
`COc1ccc(OC)c(NC(=O)c2ccc3c(SCC(=O)O)c4c(nc3c2)CCCC4)c1` gave Pf Dd2 growth 10µM*.
`Cc1cc(C)c(Cn2c3ccccc3c3cnn(CC(=O)NCc4ccc(Cl)cc4)c(=O)c32)c(C)c1` gave Pf Dd2 growth 7.94µM*.
`COc1ccc(CNC(=O)N2CCC(c3noc(-c4cccnc4)n3)C2)cc1` (stereo unspecified) gave Pf Dd2 growth inactive[5.79 µM].
Cc1ccc(-c2nc(C(=O)N3CCN(Cc4ccc5c(c4)OCO5)CC3)no2)cc1 was read as Pf Dd2 growth 11.2µM*.
COc1ccc(CCNC(=O)c2ccc3c(c2)nc2n3CCC(C)C2)cc1OC (stereo unspecified) was read as Pf Dd2 growth 0.5%.
`Oc1ccccc1CN1C[C@H](O)C[C@H]1c1nc(-c2ccncc2)no1` gave Pf Dd2 growth -8.0%[44.1 µM].
For Clc1ccc(CN2CCC(CNc3ncnc4onc(-c5ccc(Cl)cc5)c34)CC2)cc1 the results were Pf Dd2 growth 4.47µM*.
COc1ccc(Cl)cc1NC(=O)c1cc2nc(-c3ccc(C)cc3)cc(C(F)(F)F)n2n1 was read as Pf Dd2 growth 18.9%.
Screening C[S+](=O)([O-])N1Cc2ccccc2CC2(CCCN(Cc3ccccn3)C2)C1 (stereo unspecified) returned Pf Dd2 growth -29.4%.
`C[S+](=O)([O-])N1Cc2ccccc2CC2(CCCN2Cc2ccncc2)C1` (stereo unspecified) gave Pf Dd2 growth 6.3%.
Screening Cc1ccc(NC(=O)c2cc(S(=O)(=O)N3CCCc4ccccc43)ccc2F)cc1F returned Pf Dd2 growth -22.7%.
CCOc1ccccc1CN1CCC2(CCN(Cc3ccsc3)CC2)Oc2ccccc21 was read as Pf Dd2 growth 10µM*.
Screening O=C(c1ccc(F)cc1)N1CCC(c2n[nH]c(=O)n2-c2ccccc2)CC1 returned Pf Dd2 growth 18.8%.
Screening CS(=O)(=O)N1CCC(CC(=O)NCCCN2CCc3ccccc3C2)C1 (stereo unspecified) returned Pf Dd2 growth -28.2%.
`COc1cc(C2C(C(=O)Nc3ccccc3)=C(C)Nc3nc(SCc4ccccc4F)nn32)cc(OC)c1OC` (stereo unspecified) gave Pf Dd2 growth 3.2%.
`C[C@@]1(O)CCN(Cc2ccc(C#N)cc2)C[C@H]1N1CCCC1` gave Pf Dd2 growth 22.1%[5.79 µM].
O=C(c1ccoc1)N1C[C@H]2OC(=O)N(CCCN3CCOCC3)[C@H]2C1 was read as Pf Dd2 growth -1.3%.
For COCC1CCN(C(=O)c2ccc(C)cc2F)C1 (stereo unspecified) the results were Pf Dd2 growth -4.3%.
Screening COc1cc(CNCCSc2nnnn2C)ccc1OCc1ccc(F)cc1 returned Pf Dd2 growth inactive.
Screening COc1ccc(OC2CCN(C(=O)C3CC3)CC2)c(C(=O)N2CCCCO2)c1 returned Pf Dd2 growth -21.8%.
`CC1CCN(c2nc3c(S(=O)(=O)c4ccccc4)nnn3c3ccsc23)CC1` gave Pf Dd2 growth 9.7%.
For C#CCN[C@H]1C[C@@H]2c3[nH]c4ccccc4c3C[C@@H](C(=O)OC)N2[C@H](c2ccc(F)cc2)C1 the results were Pf Dd2 growth 12.6µM*.
For CN(C)C(=O)c1nc(-c2ccc(Cl)cc2)c2ccccn12 the results were Pf Dd2 growth -8.9%[44.1 µM].
`O=C(Cn1nc2c(cc1=O)CCCC2)Nc1nc(-c2ccccn2)cs1` gave Pf Dd2 growth -3.1%.
Screening CCOc1ccc(NC(=O)Cn2cc(C(=O)c3ccccc3)c3ccccc32)cc1 returned Pf Dd2 growth 26.2%.
`c1cncc(Nc2cc3c(cn2)CN(Cc2cccs2)CCN3)c1` gave Pf Dd2 growth -0.3%[44.1 µM].
`COc1cccc(-c2cc3c(=O)n(CCNC(=O)c4ccccc4F)ccn3n2)c1` gave Pf Dd2 growth 12.6µM*.
Screening CCC1(C(=O)NCCN2CCOCC2)CCCCC(=O)N1 (stereo unspecified) returned Pf Dd2 growth -24.4%.
For Cc1cccc(NC(c2cccc(Cl)c2)c2ccc3cccnc3c2O)n1 (stereo unspecified) the results were Pf Dd2 growth 2.51µM*.
`Cc1noc(C)c1S(=O)(=O)NCC(=O)N1CCCCCNC(=O)CC1c1ccccc1` (stereo unspecified) gave Pf Dd2 growth 9.9%.
Screening N#Cc1ccc(C(=O)N2CCOCCNC(=O)[C@@H]3CCC[C@@H]32)cc1 returned Pf Dd2 growth 22.7%.
Screening COc1ccccc1CNC(=O)C1Cn2cccc2C(=O)N1Cc1cccnc1 (stereo unspecified) returned Pf Dd2 growth 4.47µM*.
Screening Cc1ccc(NC(=O)NCCc2ncc(C)n2C2CCC2)cc1C returned Pf Dd2 growth -11.1%.
For CN(C(=O)Cc1cccc(Cl)c1)C1CCc2ccccc21 (stereo unspecified) the results were Pf Dd2 growth inactive.
Screening CCN(CC)[C@H]1[C@@H]2OC[C@@H](O2)[C@@H](NC(=O)Nc2cccc(OC)c2)[C@@H]1O returned Pf Dd2 growth inactive.
For O=C(c1cccc(Cl)c1)N1CCC(N2CC3CCCN3C2=O)CC1 (stereo unspecified) the results were Pf Dd2 growth 19.6%.
For CN(C)C[C@@H]1CN(S(C)(=O)=O)C[C@H]1NC(=O)c1ccc(F)cc1F the results were Pf Dd2 growth 19.9%.
Cc1ncsc1CN(Cc1ccccc1)C(=O)CCn1nnnc1CN1CCOCC1 was read as Pf Dd2 growth -13.8%.
`CCOC(=O)C1(Cc2ccccc2C(F)(F)F)CCN(C(=O)c2ccc[n+]([O-])c2)CC1` gave Pf Dd2 growth -11.0%.
O=C(c1ccncc1)N1CC[C@H](c2nnc(-c3ccncc3)o2)C1 was read as Pf Dd2 growth inactive.
